# Reference: PubChem BioAssay (NCI)
# The panel holds about 83,000 compounds, 20% with a hit somewhere; the sample as a whole holds those more often.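 How to read the values: 0–100, growth inhibition (40 = 60% inhibited); 0, no net growth; -100 to 0, cell death (-40 = 40% of starting cells died; -100 = all dead).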 A number with no mark means an inactive call. The source made the active and inactive calls. How the source made its calls: active means growth percent below 10; inactive means the rest.
# Columns and labels:
# Assay in all cases: NCI-60 one-dose screen, 48 h (100 = growth as untreated, 0 = no growth, -100 = all killed)
# Details in all cases: 10 µM unless noted
# DU-145 prostate = tested on: DU-145 prostate
# K-562 leukemia = tested on: K-562 leukemia
# MALME-3M melanoma = tested on: MALME-3M melanoma
# MDA-MB-231 breast = tested on: MDA-MB-231 breast
# RXF 393 renal = tested on: RXF 393 renal
# SF-268 CNS = tested on: SF-268 CNS
# SF-295 CNS = tested on: SF-295 CNS
# SF-539 CNS = tested on: SF-539 CNS
# UACC-257 melanoma = tested on: UACC-257 melanoma
# M14 melanoma = tested on: M14 melanoma
# HT29 colon = tested on: HT29 colon
# SNB-75 CNS = tested on: SNB-75 CNS
# SNB-19 CNS = tested on: SNB-19 CNS
# U251 CNS = tested on: U251 CNS
# PC-3 prostate = tested on: PC-3 prostate
# SK-MEL-5 melanoma = tested on: SK-MEL-5 melanoma
# UACC-62 melanoma = tested on: UACC-62 melanoma
# LOX IMVI melanoma = tested on: LOX IMVI melanoma
# SK-MEL-28 melanoma = tested on: SK-MEL-28 melanoma
# HCT-15 colon = tested on: HCT-15 colon
SMILES,growth (DU-145 prostate),growth (K-562 leukemia),growth (MALME-3M melanoma),growth (MDA-MB-231 breast),growth (RXF 393 renal),growth (SF-268 CNS),growth (SF-295 CNS),growth (SF-539 CNS),growth (UACC-257 melanoma),growth (M14 melanoma),growth (HT29 colon),growth (SNB-75 CNS),growth (SNB-19 CNS),growth (U251 CNS),growth (PC-3 prostate),growth (SK-MEL-5 melanoma),growth (UACC-62 melanoma),growth (LOX IMVI melanoma),growth (SK-MEL-28 melanoma),growth (HCT-15 colon)
COc1ccc(-c2ccc(NNC(=O)c3ccc(F)cc3)nn2)cc1OC,65.6%,55%,98.8%,36.2%,19.5%,58.2%,84.7%,65.8%,102%,100%,59.7%,8.18% (active),68.3%,77.1%,73.5%,71.6%,88.6%,44.2%,101%,
CC(C)OC(=O)Nc1cc(F)ccc1F,110%,97.4%,92.7%,97%,106%,103%,97.5%,92.1%,96.9%,96.6%,98.3%,95.3%,96.2%,100%,99.7%,101%,94.1%,106%,102%,
Clc1ccc(/C=N/Nc2nc3ccccc3s2)c(Cl)c1,97.9%,91%,79.6%,,114%,85.4%,97.5%,100%,93.5%,121%,84.1%,84.3%,103%,76.3%,79.5%,98.4%,103%,84.7%,114%,85%
Nc1cccc2c1C(=O)c1cccc(NC(=O)c3ccccc3)c1C2=O,6.99% (active),13.3%,-17% (active),38.4%,-10.7% (active),51.5%,-30.3% (active),-2.57% (active),56.2%,14.2%,2.96% (active),6% (active),45.3%,22.9%,32.5%,12.3%,48.4%,8.96% (active),44.6%,
COc1ccc2c(c1)C(C)Cc1c(ncnc1-n1cnc3ccccc31)N2C (configuration not stated),23.7%,14.2%,92.3%,12.9%,12.8%,37.4%,13.6%,4.91% (active),67.2%,18.3%,-17.8% (active),37.5%,33.4%,21.4%,17.5%,11.2%,39%,26.6%,59.5%,
CC(C)C1=NOC(=O)C1=Cc1cn(-c2ccccc2)nc1-c1ccc(Cl)cc1,94.3%,42.8%,93.2%,97%,58.2%,99.3%,96.9%,75.9%,105%,76.4%,67.9%,83.8%,86%,71.1%,78.7%,83.2%,75.6%,6.02% (active),84.9%,
COc1ncc(-c2ccc3nc(N)n(-c4ccccc4C(F)(F)F)c(=O)c3c2)cc1S(=O)(=O)Nc1ccc(F)cc1F,32.3%,61.5%,76.2%,-11% (active),10.6%,46.1%,33.4%,6.32% (active),82.5%,8.91% (active),10.8%,28.2%,76.1%,28.2%,39%,-48.9% (active),68.8%,-52.2% (active),53.9%,
COc1cc2c(cc1OC(C)=O)C(=O)CCCC2,128%,186%,93.3%,112%,94.2%,107%,107%,90.9%,86.7%,87.9%,96.5%,54.2%,109%,94.4%,87.5%,90.1%,105%,95.6%,95.2%,
